Rows were chosen to be rich in hits. Some 19% of all compounds tested hit in one or more screens of this group.
DT40 TDP1 no CPT – qHTS for Inhibitors of human tyrosyl-DNA phosphodiesterase 1 (TDP1): qHTS in cells in absence of CPT; actives 15% (n = 420,000); AID 686978, 2013; DT40 Tdp1-/- hTDP1 cells, no CPT, ATP luminescence, 48 h; Potency, µM (series often up to 46.2 µM), without a hit: at the highest dose activity change, negative = growth inhibition, usual class: inhibitors; note: potency is the fitted concentration of half-maximal effect; % is set by controls: 0 for no effect and ±100 for the full control effect; nearly all actives have a fitted effect of over 55% in size
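Seeded 400 DT40-hTDP1 cells/well (vehicle DMSO, no 20 nM CPT); pinned compounds; ≥48 hr at 37 °C; CellTiter-Glo luminescence as viability measure.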
DT40 TDP1 CPT – DT40-hTDP1 cell growth loss with CPT | actives 12% (n = 420,000) | chicken DT40 Tdp1-/-;hTDP1 cells + 20 nM CPT, ATP luminescence, 48 h | Potency, µM (doses to about 46.2 µM), without a hit: at the top dose activity change, negative = growth inhibition, usual class: inhibitors; note: potency is the fitted concentration of half-maximal effect; % is set by controls: 0 for no effect and ±100 for the full control effect; nearly all actives have a fitted effect of over 55% in size
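Chicken DT40 Tdp1-/- cells stably complemented with human TDP1 were seeded at 400 cells/well in medium containing 20 nM camptothecin, exposed to pin-transferred compounds, and grown at 37 °C for at least 48 hr. Viability was read as ATP luminescence.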
IL1B secr inh – inhibitors of inflammasome signaling (IL-1 beta secretion); THP-1 LPS/ATP IL-1B secretion, AlphaLISA, 16 h; stronger effect = lower value; activity change, % at 57.5 µM; actives 4.7% (n = 360,000); in the data active = activity change below about -50%; inconclusive = mostly about -30% to -49%; note: % is set by controls: 0 for no effect and ±100 for the full control effect
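THP-1 cells pretreated 1 hr with compounds (up to 57.5 uM final), then stimulated with LPS (250 ng/mL final) plus ATP (1.25 mM final); secreted IL-1B measured by AlphaLISA after 16 hr, decreased signal indicating inhibition.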
SW480 rereplic – induces DNA re-replication in SW480 colon adenocarcinoma cells | Potency, µM (top dose mostly 46.1 µM), for inactives: at the highest dose re-replication activation, usual class: activators | SW480 DNA re-replication, Hoechst DNA content imaging, 48 h | actives 1.8% (n = 340,000); note: potency is the fitted concentration of half-maximal effect; % of control where 0% means no effect; nearly all actives have a fitted effect of over 55% in size
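First, 250 cells per well were seeded. Next, compound or vehicle (23 nL) was pinned in, plates sat 48 hr at 37 C. Finally Hoechst was added for 40 min before fluorescence scanning.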
BCR signal inh – chronic active BCR signaling inhibition; ABC-DLBCL IkBa-CBG/CBR reporter, luminescence ratio, 4 h; Potency, µM (highest dose often 46.1 µM), without a hit: at the top dose activity change, negative = inhibition, hits mostly inhibitors; actives 0.05% (n = 340,000); AID 493014; active = well fitted inhibition curve with a large enough effect in the signal ratio, with a control signal flat, not every such curve was filed as active; inconclusive = small, poorly fitted or top-dose-only effect, or effect the other way, or a change in a side signal; the % refers to the signal ratio;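 note: potency is the fitted concentration of half-maximal effect; plate controls were basal doxycycline-induced cells for no effect and cells given 10 µM MG132 for full effect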
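Cell line TMD8 (human ABC DLBCL), stably expressing tet-inducible CBG68-IkBa fusion and CBR; IMDM/0.5% FBS; cpd up to 46 uM; dox induction, 4 h, 37C/5% CO2; dual luminescence; green/red ratio; MG132 control.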
MCF10A rerep – DNA re-replication induction in MCF 10a cells. actives 2.9% (n = 350,000). Potency, µM (doses to about 46.1 µM), for inactives: at the top dose activity, positive = re-replication, hits mostly activators. MCF 10A DNA re-replication, Hoechst nuclear intensity, 48 h; note: potency is the fitted concentration of half-maximal effect; % of control where 0% means no effect; nearly all actives have a fitted effect of over 50% in size
Active calls of the source: *; u = inconclusive; x = no result given; [ ] = dose if it differs, or a comment. Unless noted, calls come from the whole dose curve; as a rule, active = well fitted curve in the direction sought with a large enough effect; inconclusive = small, poorly fitted or top-dose-only effect, or another doubt; inactive = no such curve, though single readings can be large; an effect the other way counts as inactive or inconclusive.

SMILES	DT40 TDP1 no CPT	DT40 TDP1 CPT	IL1B secr inh	SW480 rereplic	BCR signal inh	MCF10A rerep
COCCn1c(SCC(=O)Nc2ccc(F)c(Cl)c2)nc2c(oc3ccccc32)c1=O	u	5.2µM*	x	x	x	x
CC1CCC(NC(=O)CCN2C(=O)C3C4C=CC(C4)C3C2=O)CC1 (stereo unspecified)	18%	-4%	1	17%	0%	-5%
CC(C)CN(C(=O)COC(=O)CSc1ccccc1)c1c(N)n(Cc2ccccc2)c(=O)[nH]c1=O	-22%	-29%	7	0%	1%	2%
CCOc1ccc(C(=O)Nc2cccc(NC(=O)c3ccc(Cl)cc3Cl)c2)cc1	21µM*	u	x	x	x	x
CN(C)C(=S)Nc1cccc(C(F)(F)F)c1	u	26µM*	-13	-1%	u	0%
O=C(O)c1cc([N+](=O)[O-])ccc1NCCCc1ccccc1	u	u	-6	u	x	-4%
COc1cc(-c2coc3c(C(=O)NCc4ccc(C(F)(F)F)cc4)cccc23)ccc1O	21µM*	15µM*	u	x	x	x
COc1ccccc1CN1CCCC(CN(CCN(C)C)C(=O)C2CCCC2)C1 (stereo unspecified)	1%	-2%	-52*	-2%	2%	-4%
Cc1ccccc1CNC(=O)c1ccc(CSc2nc3cccnc3n2Cc2ccccc2)cc1	13µM*	u	x	x	x	x
COc1ccc(CNc2nc3ccccc3n2C)c(OC)c1	16µM*	u	u	-4%	7%	1%
CCOc1ccc(-c2nc(CN(Cc3ccccc3)C[C@@H]3CCC(=O)N3)c(C)o2)cc1	21µM*	u	-81*	13%	-1%	8%
CCN(CC)S(=O)(=O)c1cc(NC(=O)Cn2ncc(Cl)c(Cl)c2=O)ccc1C	2.3µM*	3.7µM*	-59*	u	u	u
O=C(c1cc(COc2c(F)cccc2F)on1)N1CCC(c2ccncc2)CC1	9.2µM*	9.2µM*	u	-5%	u	u
COc1ccccc1C1CCN(Cc2cccc([N+](=O)[O-])c2)CC1	u	u	36	-7%	-1%	18%
OCCC1CN(Cc2ccc3nonc3c2)CCN1Cc1ccsc1 (stereo unspecified)	-27%	-25%	-13	-3%	0%	1%
COc1ccc2[nH]c3c(c2c1)CCN1C(=O)C(CC(=O)NCc2ccco2)C[C@H](C(=O)N2CCCCC2)[C@@]31C (stereo partly specified)	u	-28%	-5	18µM*	0%	4%
C[C@@H]1C[C@H]2[C@@H]3CCC4=CC(=O)C=C[C@]4(C)[C@@]3(Cl)[C@@H](O)C[C@]2(C)[C@@]1(OC(=O)c1ccco1)C(=O)CCl	12µM*	16µM*	-89*	u	u	8%
C/C(=N/NC(=O)c1ccc(Br)o1)c1cccc(NC(=O)c2ccc(C)o2)c1	21µM*	16µM*	-5	-3%	-8%	0%
O=C(c1ccc2c(=O)n(Cc3ccc(Cl)cc3)c(=S)[nH]c2c1)N1CCCC1	u	-18%	14	31%	3%	u
COc1ccc(NC(=O)c2cc(S(=O)(=O)NCCC3=CCCCC3)ccc2F)cc1	23µM*	26µM*	x	x	u	x
CCCC(=O)N/C(N)=N/c1nc(C)c2cc(C)ccc2n1	23µM*	18µM*	-20	-1%	u	10%
Cc1c(O)ccc(NS(=O)(=O)c2ccccc2)c1C	-21%	8%	-8	-1%	-6%	-2%
CC(=O)c1ccc2c3c(cccc13)C(=O)N(c1c(C)nn(C)c1C)C2=O	u	-18%	3	-5%	-2%	1%
COC(=O)C1=CN(CC2CCCO2)C=C(C(=O)OC)C1c1ccccc1C(F)(F)F (stereo unspecified)	-4%	-2%	2	u	6%	u
ClCc1nnc(-c2ccccc2)o1	26µM*	u	-88*	u	u	u
